Not all results are given here. No count for the full screen is at hand. A number with no mark means an inactive call.
B1: il10ra_site1_normal_mot_39ab2cb694c8b9c1dc7e65c0d672c93e_0001_000000036_0001_53_65_H_._HHH_b2_05692_af2_0001_0000600025_0000002_0 (protein)
chain: SSSSDEEEEELRELVEEVERLIERNDREEALRVAAEALRLAFRARNPEVLQLLWELAKLLSSSSS
B2: il10ra_site1_sap_13_mot_8756ee2cf497b5429c717dfc0c0bcfd6_0001_000000186_0001_1_13_H_._HHH_b2_05518_af2_0001_0000600027_0000001_0_0001 (protein)
chain: SSSSDLEELARAAVRLIEQAIEWGDEERAKFALLALEMAAEETNDPELRELLEELEKLLRGSSSS
B3: il10ra_site1_sap_25_mot_HHH_b1_08133_000000195_0001_1_19_H_._HHH_b1_03607_0001_0000200023_0000001_0_0001_af2pred_0001 (protein)
chain: SSSSSEEVEELEEEARELIKRNDPEEVLKIIRRLARLAFRLNDPEISKIAIELAELLKKLDSSSS
B4: il10ra_site1_normal_mot_HHH_b2_02337_000000026_0001_38_52_H_._HHH_b2_04211_af2_0001_0000300011_0000002_0 (protein)
chain: SSSSDEEREEIEELIKEFEELLERGDREEAVRVVTEALQFALKLGDQELLKRIWELVKSLSSSSS
B5: il10ra_site1_sap_17_mot_HHH_b1_06914_000000280_0001_1_18_H_._HHH_b2_08155_0001_0000100009_0000001_0_0001 (protein)
chain: SSSSDEANERVWELLREALHIDDPEEAREVVEEAAEIAEERNNRVLLHNIRFLLRQLEKGSSSSS
B6: il10ra_site1_sap_23_mot_HHH_b1_08616_000000009_0001_1_19_H_._HHH_b2_04715_af2_0001_0000100004_0000001_0_0001 (protein)
chain: SSSSSDQEEQLIRALLWFAEWTSNPTARRLMLEQAERHARELGNEELREEVERVEKELEESSSSS
B7: il10ra_site1_normal_mot_HHH_b1_05056_000000217_0001_1_20_H_._HHH_b2_03866_0001_0000200011_0000001_0 (protein)
chain: SSSSSSEEREEVEELLEEAEHVDDLRELARILAEAVRFAYEGKDEEALQLVWEVVRRLFSSSSSS
B8: il10ra_site1_sap_16_mot_HHH_b2_00943_af2_000000149_0001_1_17_H_._HHH_b1_06222_0001_0000300032_0000001_0_0001_af2pred_dldesign_0_af2pred (protein)
chain: SSSSSPENEELVRLIREVAELLYDGKPEEAREKLKEAEELTEKLGDEIFKRNIELLRKELESSSS
B9: il10ra_site1_sap_16_mot_HHH_b1_06789_af2_000000041_0001_1_20_H_._HHH_b1_04240_af2_0001_0000500015_0000001_0_0001 (protein)
chain: SSSSSDEEYEEEVERLLEEAEKIPDPREAAEVLLKALRVALRGNDPELLHLVWEVLEEISSSSSS
B10: il10ra_site1_normal_mot_HHH_b1_06057_000000129_0001_22_38_H_._HHH_b2_05766_0001_0000200026_0000001_0 (protein)
chain: SSSSDRTARWSVEFALRVAEELAKRDPERARELLEHLAELLKEARDEELLEEVERLLEEIGSSSS
B11: il10ra_site1_normal_mot_HHH_b2_08287_af2_000000247_0001_1_16_H_._HHH_b2_07820_0001_0000300057_0000001_0_af2pred_0001 (protein)
chain: SSSSDEEEEEVKELLEEAKRIDDPRERTRVLVEAYALAFELNNPELEELVKEVAIELLERSSSSS
B12: il10ra_site1_sap_19_mot_HHH_b1_04514_000000156_0001_1_18_H_._HHH_b1_01679_0001_0000100001_0000001_0_0001_af2pred_0001 (protein)
chain: SSSSSSEAEKEVAKILIEVLRLNDEEAAERISHLLIRLIVEGDERLIEEIRELFEEVEENSSSSS
B13: il10ra_site1_normal_mot_HHH_b1_05672_af2_000000246_0001_1_19_H_._ems_3hC_444_af2_0001_0000400050_0000001_0 (protein)
chain: SSDLREEFSRVLIRAVRAAARHDEEKAEELVRRAEEIAEELGDEELERYVEIVKNFVESATRSSS
B14: il10ra_site1_sap_24_mot_HHH_b2_00622_af2_000000153_0001_40_57_H_._1ad9cd31332199d645683f25bccb3f2f_0001_af2_0001_0000400010_0000001_0_0001 (protein)
chain: SSSSSDEEAEEQVEELLEEAKRIEDREEVLRLLIEANRIAFRAGNDELQREIWRVAQELSSSSSS
B15: il10ra_site1_sap_19_mot_HHH_b1_01585_000000217_0001_1_18_H_._HHH_b1_05870_af2_0001_0000200018_0000002_0_0001 (protein)
chain: SSSSSRAEKVREILEEVVELQRQGDKEEAERLLEELLEELEELGDVNSLVNVEYLLRAVRKSSSS
B16: il10ra_site1_normal_mot_HHH_b1_01827_000000263_0001_1_19_H_._HHH_b2_07433_0001_0000500029_0000001_0_af2pred_0001 (protein)
chain: SSSSSTEEVERVIKLIRRALEIEDEEERRRLLEEAVELAEEGGNLVLLISARFALEDVEQSSSSS
B17: il10ra_site1_sap_10_mot_HHH_b1_05704_af2_000000048_0001_1_18_H_._HHH_b2_04382_0001_0000100002_0000001_0_0001_af2pred_0001 (protein)
chain: SSSSSEEEERVELALRFVKFLLKAGDPEAARFFVEWALEKAKELGNEELEEEAEELLREARSSSS
B18: il10ra_site1_sap_18_mot_HHH_b2_04327_000000030_0001_41_55_H_._HHH_b2_03484_af2_0001_0000400008_0000001_0_0001_af2pred_0001 (protein)
chain: SSSSSSSEEEELMQLAAEISRHASPEEIRRLFELLVRLYHEGDPELKEELRELIEEIKSSSSSSS
B19: il10ra_site1_normal_mot_HHH_b2_07144_000000289_0001_1_18_H_._HHH_b1_03935_0001_0000100008_0000001_1 (protein)
chain: SSSSSEEAEELYELSREVAHLHREGDEEEAKRLLEEAIELAEELGNFNILFALELLLRQLSSSSS
B20: il10ra_site1_sap_20_mot_HHH_b2_00093_af2_000000025_0001_40_54_H_._HHH_b2_05679_0001_0000100006_0000001_0_0001_af2pred_0001 (protein)
chain: SSSSSIHERDVELALLAARLLAERGDPEAVREALELARRQAESTNNEELEELVEEVERELSSSSS
B21: il10ra_site1_normal_mot_8756ee2cf497b5429c717dfc0c0bcfd6_0001_000000186_0001_1_13_H_._HHH_b1_06578_af2_0001_0000300032_0000001_1_af2pred_0001 (protein)
chain: SSSSSIAEEVFRLLREAAELYHEGDKEKAEEILKEAEELAEEANDEIAKVIIEFLKRAIENSSSS
B22: il10ra_site1_normal_mot_HHH_b1_00566_000000151_0001_22_39_H_._HHH_b1_00313_af2_0001_0000700014_0000001_0 (protein)
chain: SSSSDEREEIAILVAEAIILAERRGDKEVAEELWQLLVEAYYHGDPELFREVEELAEKFLSSSSS
B23: il10ra_site1_sap_26_mot_HHH_b2_06857_af2_000000179_0001_42_54_H_._HHH_b1_00069_af2_0001_0000100009_0000001_0_0001_af2pred_0001 (protein)
chain: SSSSSEEREEIYRLIREALELLANGNPEEAEEVLEEAERLAKEANSPLFEFALEAARRKVKSSSS
B24: il10ra_site1_normal_mot_HHH_b2_08186_000000021_0001_43_56_H_._HHH_b1_02914_0001_0000400023_0000001_0 (protein)
chain: SSSSDREERIQELLEEAEELAKEGNPEEAARLLQEAIRLAFELGDEELLKEIWEVLRKVASSSSS

molecular target: il10ra, Q13651; assay: yeast display titration
Sequence (Q13651 whole entry): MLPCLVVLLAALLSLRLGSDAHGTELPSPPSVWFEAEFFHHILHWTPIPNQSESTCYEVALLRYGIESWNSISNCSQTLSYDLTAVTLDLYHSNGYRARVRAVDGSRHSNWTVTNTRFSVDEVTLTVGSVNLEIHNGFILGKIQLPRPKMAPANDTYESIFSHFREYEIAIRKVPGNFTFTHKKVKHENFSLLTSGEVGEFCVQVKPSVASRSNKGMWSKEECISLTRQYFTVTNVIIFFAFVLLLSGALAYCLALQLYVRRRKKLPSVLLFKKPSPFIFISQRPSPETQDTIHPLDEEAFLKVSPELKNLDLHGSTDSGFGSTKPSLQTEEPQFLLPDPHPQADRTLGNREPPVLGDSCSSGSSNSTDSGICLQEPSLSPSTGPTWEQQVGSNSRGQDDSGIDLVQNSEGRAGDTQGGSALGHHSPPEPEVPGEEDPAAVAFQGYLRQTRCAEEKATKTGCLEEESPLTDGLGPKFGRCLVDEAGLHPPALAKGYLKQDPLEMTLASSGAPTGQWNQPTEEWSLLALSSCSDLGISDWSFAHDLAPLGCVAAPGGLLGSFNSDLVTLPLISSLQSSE

Row | Binder | apparent Kd
1 | B1 | no binding seen
2 | B2 | no binding seen
3 | B3 | > 233 nM
4 | B4 | no binding seen
5 | B5 | no binding seen
6 | B6 | no binding seen
7 | B7 | no binding seen
8 | B8 | no binding seen
9 | B9 | no binding seen
10 | B10 | no binding seen
11 | B11 | no binding seen
12 | B12 | no binding seen
13 | B13 | no binding seen
14 | B14 | no binding seen
15 | B15 | no binding seen
16 | B16 | no binding seen
17 | B17 | no binding seen
18 | B18 | no binding seen
19 | B19 | no binding seen
20 | B20 | no binding seen
21 | B21 | no binding seen
22 | B22 | 233 to 399 nM (active)
23 | B23 | no binding seen
24 | B24 | no binding seen
